Assay results published in ChEMBL document CHEMBL2218924, “A broad activity screen in support of a chemogenomic map for kinase signalling research and drug discovery” (Biochem J, 2013).

What was measured:
[1] = target: T1, Serine/threonine-protein kinase 3 (Homo sapiens) (UniProt Q13188); details: at 1 µM
T1 sequence (whole entry): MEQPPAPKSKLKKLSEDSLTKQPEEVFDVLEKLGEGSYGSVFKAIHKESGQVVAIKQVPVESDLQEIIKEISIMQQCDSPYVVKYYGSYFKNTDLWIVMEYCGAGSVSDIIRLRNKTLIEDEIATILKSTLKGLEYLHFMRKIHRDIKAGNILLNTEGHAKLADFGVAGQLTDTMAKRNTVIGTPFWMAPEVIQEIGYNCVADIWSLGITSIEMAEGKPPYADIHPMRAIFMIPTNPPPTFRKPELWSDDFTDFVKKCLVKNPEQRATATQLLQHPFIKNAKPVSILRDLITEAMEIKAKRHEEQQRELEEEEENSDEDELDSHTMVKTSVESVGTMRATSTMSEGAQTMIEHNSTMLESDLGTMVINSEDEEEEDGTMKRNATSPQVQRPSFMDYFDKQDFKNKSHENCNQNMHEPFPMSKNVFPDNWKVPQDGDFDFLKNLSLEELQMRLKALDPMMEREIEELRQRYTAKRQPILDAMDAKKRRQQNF

[2] = target: T1, Serine/threonine-protein kinase 3 (Homo sapiens); details: at 10 µM
[3] = target: Serine/threonine-protein kinase 24 (Homo sapiens) (UniProt Q9Y6E0); details: at 1 µM
Sequence of Serine/threonine-protein kinase 24 (Homo sapiens) (Q9Y6E0 whole entry, looked up): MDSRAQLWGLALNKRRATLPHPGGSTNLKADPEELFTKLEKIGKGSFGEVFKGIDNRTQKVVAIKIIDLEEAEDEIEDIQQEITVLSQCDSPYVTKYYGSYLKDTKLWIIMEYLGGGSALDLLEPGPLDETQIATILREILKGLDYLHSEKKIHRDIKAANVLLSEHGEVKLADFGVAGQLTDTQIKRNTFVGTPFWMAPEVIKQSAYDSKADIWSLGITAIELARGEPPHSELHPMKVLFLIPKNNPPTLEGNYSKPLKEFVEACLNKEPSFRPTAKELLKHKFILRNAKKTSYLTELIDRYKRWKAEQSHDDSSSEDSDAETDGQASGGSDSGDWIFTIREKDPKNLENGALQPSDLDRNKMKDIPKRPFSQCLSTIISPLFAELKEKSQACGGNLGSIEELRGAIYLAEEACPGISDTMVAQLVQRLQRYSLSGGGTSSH

[4] = target: Serine/threonine-protein kinase 24 (Homo sapiens) (UniProt Q9Y6E0); details: at 10 µM
[5] = target: MAP kinase-interacting serine/threonine-protein kinase 2 (Homo sapiens) (UniProt Q9HBH9); details: at 1 µM
Sequence of MAP kinase-interacting serine/threonine-protein kinase 2 (Homo sapiens) (Q9HBH9 whole entry, looked up): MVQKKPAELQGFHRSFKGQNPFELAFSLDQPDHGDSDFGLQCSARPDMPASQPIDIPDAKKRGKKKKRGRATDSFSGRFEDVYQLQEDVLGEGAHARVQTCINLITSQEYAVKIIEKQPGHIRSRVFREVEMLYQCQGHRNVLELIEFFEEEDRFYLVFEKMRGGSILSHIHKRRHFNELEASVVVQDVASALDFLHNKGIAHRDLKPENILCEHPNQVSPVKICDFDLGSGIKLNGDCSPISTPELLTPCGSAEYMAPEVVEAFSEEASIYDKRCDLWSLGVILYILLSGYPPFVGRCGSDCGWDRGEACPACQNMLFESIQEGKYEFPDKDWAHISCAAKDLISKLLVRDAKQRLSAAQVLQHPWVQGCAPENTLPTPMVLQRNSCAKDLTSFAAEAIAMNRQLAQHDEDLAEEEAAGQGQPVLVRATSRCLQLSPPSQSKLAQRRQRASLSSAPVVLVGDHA

[6] = target: MAP kinase-interacting serine/threonine-protein kinase 2 (Homo sapiens) (UniProt Q9HBH9); details: at 10 µM
[7] = target: T2, Muscle, skeletal receptor tyrosine-protein kinase (Homo sapiens) (UniProt O15146); details: at 1 µM
T2 sequence (whole entry): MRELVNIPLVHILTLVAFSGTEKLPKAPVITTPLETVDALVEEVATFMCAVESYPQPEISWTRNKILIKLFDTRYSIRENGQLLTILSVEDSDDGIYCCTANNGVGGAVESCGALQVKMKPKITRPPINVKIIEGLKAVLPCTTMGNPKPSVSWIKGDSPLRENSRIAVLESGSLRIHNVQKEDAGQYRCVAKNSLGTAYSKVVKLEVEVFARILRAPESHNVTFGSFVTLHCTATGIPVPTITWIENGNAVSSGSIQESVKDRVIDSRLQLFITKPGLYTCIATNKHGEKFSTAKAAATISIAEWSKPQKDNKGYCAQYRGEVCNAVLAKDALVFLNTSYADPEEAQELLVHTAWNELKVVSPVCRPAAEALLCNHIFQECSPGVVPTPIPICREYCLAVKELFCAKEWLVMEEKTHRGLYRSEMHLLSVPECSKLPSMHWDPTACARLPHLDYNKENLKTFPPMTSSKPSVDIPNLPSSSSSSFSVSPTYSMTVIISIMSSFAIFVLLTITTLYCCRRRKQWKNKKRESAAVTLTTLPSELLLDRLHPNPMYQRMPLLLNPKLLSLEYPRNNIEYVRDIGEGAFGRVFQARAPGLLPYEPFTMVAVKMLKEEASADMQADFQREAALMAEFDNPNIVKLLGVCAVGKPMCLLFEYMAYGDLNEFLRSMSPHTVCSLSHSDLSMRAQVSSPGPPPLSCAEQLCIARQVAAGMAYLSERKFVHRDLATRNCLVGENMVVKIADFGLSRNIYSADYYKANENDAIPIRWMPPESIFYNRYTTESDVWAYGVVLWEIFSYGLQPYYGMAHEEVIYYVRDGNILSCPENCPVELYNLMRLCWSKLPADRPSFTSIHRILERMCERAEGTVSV

[8] = target: T2, Muscle, skeletal receptor tyrosine-protein kinase (Homo sapiens); details: at 10 µM
[9] = target: T3, Serine/threonine-protein kinase Nek11 (Homo sapiens) (UniProt Q8NG66); details: at 10 µM
T3 sequence (whole entry): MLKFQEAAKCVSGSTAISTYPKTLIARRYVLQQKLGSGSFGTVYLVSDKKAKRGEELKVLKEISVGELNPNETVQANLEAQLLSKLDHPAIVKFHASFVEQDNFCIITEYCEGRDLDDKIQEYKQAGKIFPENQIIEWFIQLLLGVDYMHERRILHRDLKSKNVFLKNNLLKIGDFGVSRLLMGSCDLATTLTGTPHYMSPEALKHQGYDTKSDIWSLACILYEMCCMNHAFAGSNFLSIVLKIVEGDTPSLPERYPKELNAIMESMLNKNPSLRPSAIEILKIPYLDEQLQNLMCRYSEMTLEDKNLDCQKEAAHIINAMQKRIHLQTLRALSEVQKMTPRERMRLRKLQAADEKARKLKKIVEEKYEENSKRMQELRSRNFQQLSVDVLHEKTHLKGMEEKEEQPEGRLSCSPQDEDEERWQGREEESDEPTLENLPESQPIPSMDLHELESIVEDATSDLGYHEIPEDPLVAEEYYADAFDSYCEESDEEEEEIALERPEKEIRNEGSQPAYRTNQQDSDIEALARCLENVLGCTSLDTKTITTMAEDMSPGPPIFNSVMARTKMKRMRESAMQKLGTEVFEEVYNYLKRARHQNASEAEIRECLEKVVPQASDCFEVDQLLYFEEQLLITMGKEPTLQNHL

[10] = target: T4, Serine/threonine-protein kinase Nek3 (Homo sapiens) (UniProt P51956); details: at 1 µM
T4 sequence (whole entry): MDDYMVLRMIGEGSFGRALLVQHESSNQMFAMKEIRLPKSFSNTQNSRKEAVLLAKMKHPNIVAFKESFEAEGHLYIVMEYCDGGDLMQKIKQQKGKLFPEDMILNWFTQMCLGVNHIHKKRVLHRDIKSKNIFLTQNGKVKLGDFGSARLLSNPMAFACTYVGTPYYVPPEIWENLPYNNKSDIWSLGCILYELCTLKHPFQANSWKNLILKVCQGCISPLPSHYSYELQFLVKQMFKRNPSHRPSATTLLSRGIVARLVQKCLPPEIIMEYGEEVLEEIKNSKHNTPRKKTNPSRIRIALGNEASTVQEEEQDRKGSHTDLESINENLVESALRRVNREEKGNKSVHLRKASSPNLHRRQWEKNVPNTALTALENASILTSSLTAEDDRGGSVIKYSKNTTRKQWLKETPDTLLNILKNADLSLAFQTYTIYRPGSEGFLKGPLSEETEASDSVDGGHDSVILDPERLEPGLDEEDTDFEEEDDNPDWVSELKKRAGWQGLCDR

[11] = target: T4, Serine/threonine-protein kinase Nek3 (Homo sapiens); details: at 10 µM
[12] = target: T5, Tyrosine-protein kinase Mer (Homo sapiens) (UniProt Q12866); details: at 1 µM
T5 sequence (whole entry): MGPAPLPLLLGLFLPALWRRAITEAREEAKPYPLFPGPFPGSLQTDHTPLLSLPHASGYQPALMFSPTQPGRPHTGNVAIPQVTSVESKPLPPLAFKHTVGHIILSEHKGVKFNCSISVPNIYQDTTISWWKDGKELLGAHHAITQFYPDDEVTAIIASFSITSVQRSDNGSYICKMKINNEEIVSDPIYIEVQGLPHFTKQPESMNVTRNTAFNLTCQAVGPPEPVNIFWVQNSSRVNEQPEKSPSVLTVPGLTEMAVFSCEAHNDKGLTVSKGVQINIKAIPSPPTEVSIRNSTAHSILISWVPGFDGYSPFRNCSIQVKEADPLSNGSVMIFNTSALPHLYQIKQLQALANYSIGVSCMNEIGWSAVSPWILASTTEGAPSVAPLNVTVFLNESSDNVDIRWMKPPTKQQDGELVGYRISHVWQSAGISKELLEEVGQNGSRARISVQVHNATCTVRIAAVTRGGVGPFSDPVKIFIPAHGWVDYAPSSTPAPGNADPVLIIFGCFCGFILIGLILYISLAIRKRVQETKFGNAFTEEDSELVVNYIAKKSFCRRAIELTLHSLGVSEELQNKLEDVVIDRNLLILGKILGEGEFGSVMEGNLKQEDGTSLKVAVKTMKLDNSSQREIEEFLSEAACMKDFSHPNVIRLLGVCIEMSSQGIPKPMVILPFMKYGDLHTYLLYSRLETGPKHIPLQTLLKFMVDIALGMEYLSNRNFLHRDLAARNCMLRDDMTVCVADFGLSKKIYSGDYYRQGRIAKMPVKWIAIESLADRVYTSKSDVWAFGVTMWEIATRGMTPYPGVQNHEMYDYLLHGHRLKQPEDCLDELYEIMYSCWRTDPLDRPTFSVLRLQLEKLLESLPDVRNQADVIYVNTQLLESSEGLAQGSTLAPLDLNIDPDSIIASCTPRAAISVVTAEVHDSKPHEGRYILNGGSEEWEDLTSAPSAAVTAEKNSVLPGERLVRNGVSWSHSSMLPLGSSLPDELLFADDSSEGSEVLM

[13] = target: T5, Tyrosine-protein kinase Mer (Homo sapiens); details: at 10 µM
[14] = target: Hepatocyte growth factor receptor (Homo sapiens) (UniProt P08581); details: at 1 µM
Sequence of Hepatocyte growth factor receptor (Homo sapiens) (P08581 whole entry): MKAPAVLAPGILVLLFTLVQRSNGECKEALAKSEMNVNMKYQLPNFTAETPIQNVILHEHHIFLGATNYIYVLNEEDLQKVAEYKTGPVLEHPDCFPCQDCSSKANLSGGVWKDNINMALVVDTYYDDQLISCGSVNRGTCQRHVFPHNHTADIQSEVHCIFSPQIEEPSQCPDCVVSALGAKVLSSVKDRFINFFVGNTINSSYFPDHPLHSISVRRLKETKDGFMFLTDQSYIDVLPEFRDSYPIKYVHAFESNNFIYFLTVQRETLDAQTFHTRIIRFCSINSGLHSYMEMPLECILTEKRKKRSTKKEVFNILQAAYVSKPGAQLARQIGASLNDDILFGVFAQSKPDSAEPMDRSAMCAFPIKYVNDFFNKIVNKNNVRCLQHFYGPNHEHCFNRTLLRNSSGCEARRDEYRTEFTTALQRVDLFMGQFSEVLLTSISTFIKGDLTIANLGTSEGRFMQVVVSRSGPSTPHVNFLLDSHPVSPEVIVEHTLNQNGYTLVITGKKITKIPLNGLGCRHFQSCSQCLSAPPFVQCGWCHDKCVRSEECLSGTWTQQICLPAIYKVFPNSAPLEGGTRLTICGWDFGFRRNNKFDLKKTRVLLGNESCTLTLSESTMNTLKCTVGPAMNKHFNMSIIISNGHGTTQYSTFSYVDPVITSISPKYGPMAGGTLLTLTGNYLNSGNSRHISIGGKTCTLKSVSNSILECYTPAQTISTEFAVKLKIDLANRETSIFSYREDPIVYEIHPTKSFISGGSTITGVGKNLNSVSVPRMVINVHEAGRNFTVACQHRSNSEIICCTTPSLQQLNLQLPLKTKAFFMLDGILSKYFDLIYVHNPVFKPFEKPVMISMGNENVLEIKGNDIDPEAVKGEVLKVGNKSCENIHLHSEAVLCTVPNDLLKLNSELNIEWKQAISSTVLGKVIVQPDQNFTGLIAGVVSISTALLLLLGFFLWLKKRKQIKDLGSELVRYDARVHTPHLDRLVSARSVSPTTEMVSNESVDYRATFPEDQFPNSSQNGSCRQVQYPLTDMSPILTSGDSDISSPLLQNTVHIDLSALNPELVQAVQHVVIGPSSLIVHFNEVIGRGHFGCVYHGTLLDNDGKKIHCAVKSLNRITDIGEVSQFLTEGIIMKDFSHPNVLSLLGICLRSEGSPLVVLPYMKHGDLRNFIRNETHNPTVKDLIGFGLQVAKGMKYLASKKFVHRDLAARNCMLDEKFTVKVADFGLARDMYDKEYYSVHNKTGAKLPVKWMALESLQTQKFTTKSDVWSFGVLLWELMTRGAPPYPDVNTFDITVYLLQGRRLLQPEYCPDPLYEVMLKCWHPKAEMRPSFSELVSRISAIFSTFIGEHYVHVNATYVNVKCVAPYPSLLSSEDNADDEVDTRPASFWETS

[15] = target: Hepatocyte growth factor receptor (Homo sapiens) (UniProt P08581); details: at 10 µM
[16] = target: T3, Serine/threonine-protein kinase Nek11 (Homo sapiens); details: at 1 µM
[17] = target: T6, Serine/threonine-protein kinase Nek2 (Homo sapiens) (UniProt P51955); details: at 1 µM
T6 sequence (whole entry): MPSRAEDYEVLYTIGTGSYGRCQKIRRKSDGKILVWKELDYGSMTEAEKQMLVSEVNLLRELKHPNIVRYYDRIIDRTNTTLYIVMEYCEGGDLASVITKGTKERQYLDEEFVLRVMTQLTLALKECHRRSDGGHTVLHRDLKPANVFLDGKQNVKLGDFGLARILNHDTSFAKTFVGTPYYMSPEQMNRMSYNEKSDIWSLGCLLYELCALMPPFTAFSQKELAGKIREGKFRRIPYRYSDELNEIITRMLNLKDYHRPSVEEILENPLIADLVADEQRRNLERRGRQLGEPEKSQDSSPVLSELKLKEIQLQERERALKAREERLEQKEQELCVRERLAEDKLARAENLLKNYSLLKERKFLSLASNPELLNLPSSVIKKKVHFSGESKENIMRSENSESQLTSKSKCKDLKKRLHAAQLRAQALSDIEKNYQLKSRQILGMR

[18] = target: T6, Serine/threonine-protein kinase Nek2 (Homo sapiens); details: at 10 µM
[19] = target: Serine/threonine-protein kinase tousled-like 2 (Homo sapiens) (UniProt Q86UE8); details: at 1 µM
Sequence of Serine/threonine-protein kinase tousled-like 2 (Homo sapiens) (Q86UE8 whole entry, looked up): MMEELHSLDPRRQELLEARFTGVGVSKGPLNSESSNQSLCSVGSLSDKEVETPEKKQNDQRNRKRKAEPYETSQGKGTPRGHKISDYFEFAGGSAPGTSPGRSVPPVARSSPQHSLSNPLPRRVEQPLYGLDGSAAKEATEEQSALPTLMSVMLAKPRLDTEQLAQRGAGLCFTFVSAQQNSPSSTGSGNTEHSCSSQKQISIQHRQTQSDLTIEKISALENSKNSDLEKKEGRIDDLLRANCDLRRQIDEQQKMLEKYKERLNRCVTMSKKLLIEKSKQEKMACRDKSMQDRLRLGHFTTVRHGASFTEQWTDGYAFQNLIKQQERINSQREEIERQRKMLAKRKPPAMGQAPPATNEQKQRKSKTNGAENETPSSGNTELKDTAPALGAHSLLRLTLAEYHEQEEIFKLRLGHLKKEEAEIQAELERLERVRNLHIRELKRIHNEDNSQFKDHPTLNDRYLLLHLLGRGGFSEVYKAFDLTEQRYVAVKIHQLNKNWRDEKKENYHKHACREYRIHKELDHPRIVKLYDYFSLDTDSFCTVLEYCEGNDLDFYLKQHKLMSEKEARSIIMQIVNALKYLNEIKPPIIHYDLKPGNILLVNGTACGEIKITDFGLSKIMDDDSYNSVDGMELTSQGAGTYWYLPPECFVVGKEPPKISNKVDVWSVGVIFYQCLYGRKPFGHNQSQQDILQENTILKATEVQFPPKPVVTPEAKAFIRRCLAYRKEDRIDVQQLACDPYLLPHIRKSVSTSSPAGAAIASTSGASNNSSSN

[20] = target: Serine/threonine-protein kinase tousled-like 2 (Homo sapiens) (UniProt Q86UE8); details: at 10 µM

| Structure (SMILES) | residual activity [1] [%] | residual activity [2] [%] | residual activity [3] [%] | residual activity [4] [%] | residual activity [5] [%] | residual activity [6] [%] | residual activity [7] [%] | residual activity [8] [%] | residual activity [9] [%] | residual activity [10] [%] | residual activity [11] [%] | residual activity [12] [%] | residual activity [13] [%] | residual activity [14] [%] | residual activity [15] [%] | residual activity [16] [%] | residual activity [17] [%] | residual activity [18] [%] | residual activity [19] [%] | residual activity [20] [%] |
| --- | --- | --- | --- | --- | --- | --- | --- | --- | --- | --- | --- | --- | --- | --- | --- | --- | --- | --- | --- | --- |
| N#CCCc1ccc2c(c1)-c1[nH]c3ccc([N+](=O)[O-])cc3c1CC(=O)N2 | 27 | 7 | 37 | 12 | 72 | 42 | 68 | 32 | 72 | 79 | 67 | – | – | – | – | – | – | – | – | – |
| COc1ccc(OC)c2c(=S)c3ccccc3[nH]c12 | 96 | 93 | 80 | 85 | 97 | 77 | 89 | 85 | 54 | 74 | 91 | 99 | 85 | 118 | 119 | 70 | 98 | 95 | 84 | 87 |
| CO[C@@H]1[C@H](N(C)C(=O)c2ccccc2)C[C@H]2O[C@]1(C)n1c3ccccc3c3c4c(c5c6ccccc6n2c5c31)C(=O)NC4 | 3 | 0 | 17 | 7 | 44 | 27 | 32 | 13 | 49 | 102 | 37 | 8 | 6 | 35 | 40 | 47 | 82 | 86 | – | 72 |
| c1ccc2c(-c3ccncc3)c[nH]c2c1 | 103 | 81 | 61 | 69 | 35 | 9 | 88 | 82 | 67 | – | – | 100 | 73 | – | 68 | 89 | 78 | 88 | 103 | 85 |
| Nc1ccc2ncnc(NCCc3ccc(Oc4ccccc4)cc3)c2c1 | 100 | 72 | 99 | 72 | 105 | 74 | 92 | 49 | 55 | 81 | 109 | 95 | 62 | 124 | 80 | 68 | 114 | 101 | 111 | 100 |
| Cc1cc2ncc(-c3ccccc3)nc2cc1C | 88 | 95 | 65 | 83 | – | – | 101 | 75 | 93 | – | 93 | 107 | 90 | 87 | 134 | 97 | 92 | 105 | 103 | 99 |
| c1ccc(-c2n[nH]cc2-c2ccnc3ccccc23)nc1 | 88 | 88 | 66 | 65 | 109 | 98 | 105 | 79 | 96 | – | – | 98 | 85 | 108 | 90 | 98 | 82 | 101 | 96 | 99 |
